# FLuc counter: counter-screen for miR-21 project: firefly luciferase inhibitors or activators | P08659 | purified FLuc, Km substrates, luminescence inhibition | Potency, µM (series often up to 57.5 µM), for the others: at the top dose activity change, negative = inhibition, most hits filed as inhibitors | hit rate 6.9% among 360,000;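 note: plate controls were vehicle for no effect and reference inhibitor for full effect; nearly all actives have a fitted effect of over 55% in size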
# Target sequence (P08659 whole entry, looked up): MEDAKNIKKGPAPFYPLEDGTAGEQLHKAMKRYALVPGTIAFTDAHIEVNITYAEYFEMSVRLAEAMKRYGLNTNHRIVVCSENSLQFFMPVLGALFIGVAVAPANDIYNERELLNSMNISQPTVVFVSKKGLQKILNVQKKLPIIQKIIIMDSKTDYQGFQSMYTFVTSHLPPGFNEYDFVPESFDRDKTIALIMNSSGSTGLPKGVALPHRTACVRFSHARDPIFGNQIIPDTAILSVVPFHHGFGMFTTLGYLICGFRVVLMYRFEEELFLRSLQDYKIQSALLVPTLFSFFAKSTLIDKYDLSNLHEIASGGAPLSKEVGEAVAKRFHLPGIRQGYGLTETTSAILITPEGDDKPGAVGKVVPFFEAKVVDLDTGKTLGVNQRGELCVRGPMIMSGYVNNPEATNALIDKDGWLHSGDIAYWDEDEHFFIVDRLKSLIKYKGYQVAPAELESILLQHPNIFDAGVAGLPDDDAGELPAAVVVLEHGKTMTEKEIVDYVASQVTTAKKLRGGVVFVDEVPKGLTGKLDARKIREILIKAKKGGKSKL
#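 Purified P. pyralis luciferase (10nM final) with 10uM D-luciferin and 10uM ATP (Km levels) in 50mM Tris acetate pH 7.5, 10mM Mg acetate, 0.01% Tween-20, 0.05% BSA; qHTS 6-point titration, ~60 µM downward; luminescence read.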
# ELG1 genotoxic: induces genotoxicity in HEK293T cells with luciferase-tagged ELG1; Potency, µM (series often up to 46 µM), without a hit: at the highest dose activity change, positive = activation, most hits filed as activators; hit rate 1.3% among 330,000; HEK293T ELG1-luciferase reporter, luminescence, 16 h; AID 504466; note: % of control where 0% means no effect; nearly all actives have a fitted effect of over 60% in size
#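 Luminescence read-out: rising ELG1-luciferase signal, reflecting elevated ELG1 protein under genetic stress, flags genotoxic compounds. Cells were treated for 16 hr at 37 °C before ONE-Glo detection.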
# SMN2 splice up: increases expression of the SMN2 splice variant. HEK293 SMN2-luciferase splicing reporter, luminescence, 30-36 h. AID 1458. hit rate 2.8% among 210,000. Potency, µM (doses to about 46.1 µM), inactives show at the top dose activity change, positive = activation, hits mostly activators; note: % of control where 0% means no effect; nearly all actives have a fitted effect of over 55% in size
#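 HEK293 cells carry an SMN2 minigene-luciferase reporter in which exon 7 inclusion puts luciferase in frame. Cells were seeded at 2000 cells/well, attached for 10-12 hours, then exposed to compounds for 30-36 hours at 37C before ONE-Glo luminescence.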
# NPC1 prom act: NPC1 promoter activation | hit rate 2.4% among 320,000 | Potency, µM (doses to about 9.22 µM), for the others: top-dose activation, usual class: activators | Huh7 NPC1 promoter luciferase reporter, 24 h | AID 485313; note: % of control where 0% means no effect; nearly all actives have a fitted effect of over 60% in size
#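 In 1536-well qHTS, Huh7 cells harboring an NPC1 promoter–luciferase construct received compound for 24 h; activation was quantified by luminescence following luciferase reagent addition.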
# ELG1 repair inh: ELG1-dependent DNA repair inhibition | Potency, µM (top dose mostly 46.1 µM), for inactives: top-dose activity change, negative = inhibition, usual class: inhibitors | hit rate 2.3% among 330,000 | HEK293T ELG1-luciferase reporter, luminescence, 16 h; DNA damage induced by 5-fluorouridine; note: % is set by controls: 0 for no effect and ±100 for the full control effect; nearly all actives have a fitted effect of over 55% in size
#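 Luminescence from the luciferase reporter, measured 30 min after ONE-Glo reagent at room temperature, was the read-out. Beforehand, 2,000 cells per well were exposed for 16 hr at 37 °C to 5-fluorouridine together with compound or vehicle.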
# Rab9 prom act: activates the Rab9 promoter; hit rate 2.8% among 320,000; Potency, µM (doses to about 9.22 µM), without a hit: top-dose activation, negative = inhibition, usual class: activators; Huh7 Rab9 promoter-luciferase reporter, luminescence, 24 h; note: % of control where 0% means no effect; nearly all actives have a fitted effect of over 60% in size
#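 Cells were plated at 1500 per well in reduced-serum medium with 10% FBS and left 2 h. Compound in DMSO was then added for 24 h at 37 °C. Reporter signal was read by luminescence after 10 min with luciferase detection reagent.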
# An asterisk follows results filed as active; ? = inconclusive; · = no result shown; [ ] = another dose, or the depositor's remark. Hits are enriched below; roughly 9.3% of the tested compounds scored in any of these assays. Calls come from the whole dose curve; as a rule, active = well fitted curve in the direction sought with a large enough effect; inconclusive = small, poorly fitted or top-dose-only effect, or another doubt; inactive = no such curve, though single readings can be large; an effect the other way counts as inactive or inconclusive. Potency is the fitted concentration of half-maximal effect.
SMILES,FLuc counter,ELG1 genotoxic,SMN2 splice up,NPC1 prom act,ELG1 repair inh,Rab9 prom act
CC(=O)Oc1c(C)cccc1C(=O)O,·,·,-2%,·,·,·
Cc1cccc(C(=S)N2CCOCC2)n1,-1%,1%,·,-9%,10%,2%
COc1ccc2nc(C)cc(N/N=C/c3ccc(F)cc3)c2c1,17µM*,-17%,·,-39%,?,-12%
COc1cccc(OCc2cc(C(=O)NCc3ccccn3)no2)c1,15µM*,16µM*,·,?,?,2.8µM*
COCCOC(=O)CSc1ncccc1-c1nc2cc(C)c(C)cc2[nH]1,2.1µM*,?,16µM*,?,?,3.5µM*
O=C(NC1CC1)c1cccc(NC(=O)c2cnn(-c3ccccc3)n2)c1,·,-4%,·,·,12µM*,·
Nc1ncc(Br)cc1S(=O)(=O)NCCC(=O)NC1CCCCC1,-2%,-7%,·,-2%,-5%,-1%
O=C1CC(N2CCOCC2)C(=O)N1c1cc(Cl)cc(Cl)c1 (configuration not stated),-6%,-5%,1%,4%,9%,8%
O=C(NCCCN1CCOCC1)c1ccc(CSCc2cccc(Cl)c2)o1,-6%,-5%,-13%,6%,-11%,-4%
CCOc1c2ccc(C(=O)NCCc3cccs3)cc2nn1CC,24µM*,?,14µM*,?,?,3.5µM*
N#CCC(=O)Nc1ccc(C(=O)OCC(=O)c2ccc3c(c2)OCCO3)cc1,11µM*,12%,-5%,?,?,?
COc1ccccc1-c1cc(C(=O)N/N=C/c2ccoc2)c2ccccc2n1,?,2%,·,-2%,?,2%
Cc1ccnc(NC(=O)CNC(=O)c2ccc(C)s2)c1,?,?,·,15%,?,-12%
O=C(NCc1cccnc1)C(C(=O)c1ccc(F)cc1)n1ccccc1=O (configuration not stated),-2%,18µM*,6%,2%,0%,16%
O=C(CN1CCC(n2nnc3cc(F)ccc32)CC1)NC1CC1,-1%,-3%,-17%,-8%,0%,0%
O=C(COc1ccc(Oc2ccccc2)cc1)NC1CCS(=O)(=O)C1 (configuration not stated),·,-7%,·,·,?,·
C/C(=N\Nc1nc(C)cc(-c2ccccc2)n1)c1ccc(C)o1,?,-7%,-40%,-6%,?,-15%
COc1ccc(C(=O)NNC(=S)NC(=O)c2cccnc2)cc1,1%,-2%,·,-1%,15%,-19%
COc1ccc2c(c1OC)C(=O)OC2Nc1nc(-c2ccc(-c3ccccc3)cc2)cs1 (configuration not stated),1.3µM*,3.3µM*,2.2µM*,0.71µM*,?,0.71µM*
COc1ccc(-c2nc3cc(NC(=O)c4cc5ccccc5o4)ccc3o2)cc1,-4%,·,-2%,·,·,·
Cc1nc2scc(-c3ccccc3)c2c(=O)n1N=C1C=CC(=O)C=C1,19µM*,?,·,23%,?,?
Cc1cc(C(=O)Nc2sc3c(c2C#N)CCC(C)C3)no1 (configuration not stated),2.7µM*,2.1µM*,14µM*,1.8µM*,?,2µM*
CCOC(=O)C1CCCN(C(=O)c2cccc(S(=O)(=O)N(Cc3ccccc3)c3ccccc3OC)c2)C1 (configuration not stated),1%,-10%,·,0%,-21%,-4%
C/C(=N/Nc1nc(C)cc(-c2ccccc2)n1)c1ccco1,15µM*,-5%,16%,?,-26%,?
CCN1CCN(C(=O)CSc2cc(=O)n(CC)c3ccccc23)CC1,-2%,21µM*,24%,0%,?,-1%
SMILES,FLuc counter,ELG1 genotoxic,SMN2 splice up,NPC1 prom act,ELG1 repair inh,Rab9 prom act
Cc1ccc(NC(=O)c2cnc(SCC(=O)NCC3CCCO3)n(C)c2=O)cc1C (configuration not stated),4.8µM*,21µM*,·,?,?,?
CCOc1ccc(S(=O)(=O)N2CCCCC2)cc1NC(=O)CC1OC(=O)c2ccccc21 (configuration not stated),5%,4%,·,0%,-21%,1%
COc1cc(C=O)ccc1OCc1ccccc1Br,9.5µM*,?,?,?,?,?
CCn1nc(C(=O)Nc2cccc(S(=O)(=O)N3CCCC3)c2)c2ccccc2c1=O,-11%,-2%,·,-3%,?,-3%
O=C(COC(=O)CSc1cc(Cl)ccc1Cl)Nc1ncc(C(F)(F)F)cc1Cl,0%,0%,2%,-1%,15%,-8%
CCOC(=O)c1cnn2c(C)cc(-c3ccc(F)cc3)nc12,12µM*,?,11µM*,2.8µM*,?,3.5µM*
CN(C)S(=O)(=O)c1ccc(C(=O)Nc2cccnc2)cc1,-1%,0%,-11%,-2%,-3%,-1%
COc1ccc2nc(NC(=O)CSc3nnc(N)s3)sc2c1,?,16%,10µM*,?,?,2µM*
Cc1ccc(C)c(-c2csc(-c3cccnc3)n2)c1,?,-3%,·,8%,16%,0%
Cc1ccccc1OCCNc1ccc(C(F)(F)F)cc1[N+](=O)[O-],?,1%,-3%,0%,23%,10%
Cc1ccc(OCc2nnc(SCc3nc4ccccc4[nH]3)n2Cc2ccco2)cc1,?,-12%,-65%,-5%,9.2µM*,-11%
CCOC(=O)c1c(C)[nH]c(C(=O)Nc2ccc(C)c(Cl)c2)c1C,2.4µM*,?,11µM*,2µM*,?,4µM*
COc1ccccc1C(=O)Nc1cc2c(cc1C(=O)O)OCCCO2,-14%,4%,·,-3%,18%,-3%
CCOC(=O)c1nn(-c2ccc(C)cc2)cc1O,7.6µM*,3.2µM*,?,4.5µM*,?,?
COc1ccc(OCc2cc(C(=O)NC(C)c3cnn(C)c3)no2)c(Cl)c1 (configuration not stated),13µM*,?,·,?,?,?
COC(=O)c1ccccc1NC(=O)c1ccnn1C,-3%,4%,·,-1%,6%,0%
Cc1ccc(C(=O)Nc2cc3nn(-c4ccccc4)nc3cc2Cl)c(C)c1,1%,·,-2%,·,·,·
C/C(=N\NC(=O)CCC(=O)NCc1ccccc1)c1ccc([N+](=O)[O-])cc1,·,2%,·,·,-5%,·
CN(C)/C=N/c1ncn(-c2ncc(C(F)(F)F)cc2Cl)n1,?,?,11µM*,3.2µM*,?,2.2µM*
C[C@H](CO)N1C[C@H](C)[C@@H](CN(C)C(=O)Nc2ccccc2)Oc2c(NC(=O)Cc3ccccc3)cccc2C1=O,·,3%,·,·,17%,·
COc1ccc(-c2[nH]nc3c2C(c2ccsc2)C(C#N)=C(N)O3)cc1 (configuration not stated),-3%,-1%,-5%,-4%,-8%,9%

# Assay outcomes: PubChem BioAssay, National Center for Advancing Translational Sciences (NCATS)
